High-throughput results as filed in PubChem BioAssay.
Compounds with a hit are over-represented: about 18% of the library has one in this group of screens.
IL-1B inflam inh: inhibitors of inflammasome signaling (IL-1 beta secretion); activity change, % at 57.5 µM; AID 743279; THP-1 LPS/ATP IL-1B secretion, AlphaLISA, 16 h; stronger effect = lower value; 360,000 tested, 4.7% active; in the data active means activity change below about -50%; inconclusive means mostly about -30% to -49%
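THP-1 cells pretreated 1 hr with compounds (up to 57.5 uM final), then stimulated with LPS (250 ng/mL final) plus ATP (1.25 mM final); secreted IL-1B measured by AlphaLISA after 16 hr, decreased signal indicating inhibition.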
CtBP-E1A inh: CtBP/E1A binding inhibition; AID 651724; 340,000 tested, 0.49% active; activity change, % (no concentration beside the values); AlphaScreen GST-E1A/His-CtBP binding, 1536-well; stronger effect = lower value; in the data active means activity change below about -65%; inconclusive means mostly about -30% to -63%
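AlphaScreen with 125 nM GST-E1A and 125 nM His-CtBP (5X stocks) in Tris pH 8.0, 300 mM NaCl, BSA, Tween 20, TCEP. Compounds preincubated 2 h at 37 deg C, then glutathione donor/nickel acceptor beads added for 1 h at 37 deg C in dark.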
TDP1 inh: inhibitors of human tyrosyl-DNA phosphodiesterase TDP1; Q9NUW8; recombinant TDP1, AlphaScreen DNA substrate cleavage; Potency, µM (titrated, usually from 130 µM), usual class: inhibitors; 350,000 tested, 0.28% active; AID 485290; further: nearly all actives have a fitted effect of over 40% in size
Target sequence (Q9NUW8 whole entry, looked up): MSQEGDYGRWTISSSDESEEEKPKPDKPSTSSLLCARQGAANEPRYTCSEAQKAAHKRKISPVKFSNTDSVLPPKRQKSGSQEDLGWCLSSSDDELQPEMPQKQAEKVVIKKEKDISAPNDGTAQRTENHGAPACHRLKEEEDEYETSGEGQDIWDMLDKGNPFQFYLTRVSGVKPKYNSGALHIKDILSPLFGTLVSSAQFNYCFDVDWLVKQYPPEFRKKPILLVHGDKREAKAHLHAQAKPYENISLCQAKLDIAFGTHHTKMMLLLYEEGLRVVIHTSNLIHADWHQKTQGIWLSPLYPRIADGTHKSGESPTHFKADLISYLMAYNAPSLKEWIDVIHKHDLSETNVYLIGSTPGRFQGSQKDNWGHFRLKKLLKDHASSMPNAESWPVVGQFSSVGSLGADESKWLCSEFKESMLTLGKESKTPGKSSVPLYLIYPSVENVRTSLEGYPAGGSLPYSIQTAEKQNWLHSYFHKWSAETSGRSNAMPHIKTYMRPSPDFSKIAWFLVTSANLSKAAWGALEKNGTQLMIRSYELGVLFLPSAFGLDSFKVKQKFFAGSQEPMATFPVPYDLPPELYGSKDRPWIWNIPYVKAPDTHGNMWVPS
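Here, a 5' biotin and 3' phosphotyrosine-FITC DNA oligonucleotide reports Tdp1 activity: intact substrate bridges AlphaScreen beads, while cleavage leaves a 3' phosphate and drops signal. All incubations at room temperature.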
DT40 TDP1 CPT: DT40-hTDP1 cell growth loss with CPT | 420,000 tested, 12% active | Potency, µM (top dose mostly 46.2 µM), hits mostly inhibitors | AID 686979 | chicken DT40 Tdp1-/-;hTDP1 cells + 20 nM CPT, ATP luminescence, 48 h; further: nearly all actives have a fitted effect of over 55% in size
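Chicken DT40 Tdp1-/- cells stably complemented with human TDP1 were seeded at 400 cells/well in medium containing 20 nM camptothecin, exposed to pin-transferred compounds, and grown at 37 °C for at least 48 hr. Viability was read as ATP luminescence.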
Six1-Eya2 inh: blocks human Six1 binding to Eya2 | 360,000 tested, 0.56% active | AlphaScreen GST-Six1/His-Eya2 binding, biochemical; stronger effect = lower value | Q15475+O00167 | activity change, % (concentration not given with the values); in the data active means activity change below about -65%; inconclusive means mostly about -30% to -63%
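Compounds are tested against tagged Six1 and Eya2 proteins bridged by glutathione donor and nickel acceptor beads; after a one-hour incubation at 37 °C without light, AlphaScreen emission is recorded.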
TDP1 cell noCPT: qHTS for Inhibitors of human tyrosyl-DNA phosphodiesterase 1 (TDP1): qHTS in cells in absence of CPT. DT40 Tdp1-/- hTDP1 cells, no CPT, ATP luminescence, 48 h. Potency, µM (series often up to 46.2 µM), usual class: inhibitors. 420,000 tested, 15% active; further: nearly all actives have a fitted effect of over 55% in size
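DT40 Tdp1-/-;hTDP1 cells, no CPT (DMSO vehicle only), 400 cells/well; compounds pin-transferred; ≥48 hr, 37 °C; CellTiter-Glo 30 min RT dark, luminescence read.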
Of the large screens only hits and unclear results are named; the others gave an inactive call. Unless noted, the call rests on the fitted dose curve; in most records, active means well fitted curve in the direction sought with a large enough effect; inconclusive means small, poorly fitted or top-dose-only effect, or another doubt; inactive means no such curve, though single readings can be large; an effect the other way counts as inactive or inconclusive.

O=C(Nc1ccc(Cl)cc1)Nc1cc([N+](=O)[O-])ccc1F	none
O=c1cc(CN2CCN(c3ccccc3)CC2)nc2scc(-c3ccccc3)n12	DT40 TDP1 CPT inconclusive, TDP1 cell noCPT 23µM
CCOC(=O)c1c(C)oc2c1c(C=NCCC(=O)O)c(O)c1ccccc12	none
COc1cccc(-n2cc(C(=O)NCCc3ccc(C)cc3)c3ccccc3c2=O)c1	DT40 TDP1 CPT 8.2µM, TDP1 cell noCPT 10µM (no result: IL-1B inflam inh, CtBP-E1A inh, Six1-Eya2 inh)
Cc1ccc(OCc2nc3ccccc3[nH]2)cc1	IL-1B inflam inh inconclusive, DT40 TDP1 CPT inconclusive, TDP1 cell noCPT inconclusive
CCN(CC)c1ccc(/C=N/NC(=O)c2cnccn2)cc1	DT40 TDP1 CPT 1.3µM, TDP1 cell noCPT 1.64µM
COc1ccc(-c2nc3ccccc3s2)cc1NC(=O)c1cccc([N+](=O)[O-])c1C	none (no result: IL-1B inflam inh, CtBP-E1A inh, Six1-Eya2 inh)
COc1cc(C(C)=O)ccc1OCC(=O)Nc1ccccc1N1CCCCC1	IL-1B inflam inh inconclusive, DT40 TDP1 CPT 9.2µM, TDP1 cell noCPT 8.2µM (no result: TDP1 inh)
CCOc1cc(CNc2ccc(N(C)C)cc2)cc(Br)c1OCC(=O)NC(C)(C)C	CtBP-E1A inh inconclusive, DT40 TDP1 CPT 18.4µM, TDP1 cell noCPT 20.6µM
CCOC(=O)Cc1nnc(NC(=O)C(CC)Sc2nc(C)cc(=O)[nH]2)s1 (stereo unspecified)	DT40 TDP1 CPT inconclusive, TDP1 cell noCPT 16.4µM
COc1ccc(NC(=O)COC(=O)c2cc(S(=O)(=O)N3CCCC3)ccc2O)cc1	none
O=C(NCC1CCCO1)c1cccc(N2CCCC2=O)c1 (stereo unspecified)	none
COc1ccc(NC(=O)C(=O)NCCN2CCN(C(=O)c3cccc(Br)c3)CC2)cc1	TDP1 cell noCPT inconclusive
Clc1ccccc1CNCC1CCCO1 (stereo unspecified)	none (no result: TDP1 inh)
O=C(c1ccc(COc2ccccc2Cl)o1)N1CCN(c2ccccc2)CC1	DT40 TDP1 CPT inconclusive, TDP1 cell noCPT 29.1µM
Brc1ccc(OCc2ccccc2)c(CNCC2CCCO2)c1 (stereo unspecified)	DT40 TDP1 CPT inconclusive, TDP1 cell noCPT 18µM (no result: CtBP-E1A inh)
CCCNc1nc2c(c(=O)[nH]c(=O)n2C)n1CCOc1ccccc1	DT40 TDP1 CPT inconclusive (no result: TDP1 inh)
O=C(Nc1cccc(C(=O)N2CCN(c3ccccc3)CC2)c1)c1nsc2ccccc12	DT40 TDP1 CPT inconclusive, TDP1 cell noCPT inconclusive (no result: IL-1B inflam inh, CtBP-E1A inh, Six1-Eya2 inh)
CN(CCNC(=O)c1c[nH]c2c1ccc1ccccc12)CCNC(=O)c1c[nH]c2c1ccc1ccccc12	DT40 TDP1 CPT 23µM, TDP1 cell noCPT inconclusive (no result: TDP1 inh)
CCN(CC)CCC(c1ccc(OC)cc1)c1c(OC)cc(OC)c2c(C)cc(=O)oc12 (stereo unspecified)	none (no result: IL-1B inflam inh, CtBP-E1A inh, DT40 TDP1 CPT, Six1-Eya2 inh, TDP1 cell noCPT)
C=CCNC(=S)N/N=C(\C)c1ccc(OC)cc1	DT40 TDP1 CPT inconclusive, TDP1 cell noCPT inconclusive
CCN(Cc1ccncc1)Cc1nc(-c2ccc(C(=O)OC)cc2)no1	DT40 TDP1 CPT inconclusive, TDP1 cell noCPT 21µM
CCCn1c(=N)n(CC(=O)O)c2ccccc21	none (no result: TDP1 inh)
CC[C@H](C)Cc1cn([C@@H](CCCN=C(NC(=O)OC(C)(C)C)NC(=O)OC(C)(C)C)C(=O)NCCCCCCCCCCC(=O)N2CCN(C(=O)OC(C)(C)C)CC2)nn1	DT40 TDP1 CPT 9.2µM, TDP1 cell noCPT 7.3µM (no result: TDP1 inh)
Cc1ccccc1NC(=O)c1sc2nc3c(c(-c4ccco4)c2c1N)CCCC3	IL-1B inflam inh inconclusive, DT40 TDP1 CPT 16.4µM, TDP1 cell noCPT inconclusive
COc1ccc(C(=O)CN2CCN(CCN3C(=O)c4cccc5cccc(c45)C3=O)CC2)cc1	DT40 TDP1 CPT inconclusive, TDP1 cell noCPT 20.6µM (no result: TDP1 inh)
COc1ccc(F)cc1-c1cc(NC(C)=O)c2ncc(-c3cc(OC)c(OC)c(OC)c3)n2c1	DT40 TDP1 CPT 3.66µM, TDP1 cell noCPT 2.91µM (no result: TDP1 inh)
CC(C)C[C@@H]1COc2cccc(N3CCSCC3)c2S(=O)(=O)N1	none (no result: TDP1 inh)
Cc1ccccc1OCC(=O)Nc1cc(S(=O)(=O)N2CCOCC2)ccc1N1CCCC1	DT40 TDP1 CPT inconclusive, TDP1 cell noCPT inconclusive (no result: CtBP-E1A inh)
O=C(CSc1nnc(-c2ccncc2)n1Cc1ccco1)N1c2ccccc2Sc2ccc(Cl)cc21	IL-1B inflam inh -74, DT40 TDP1 CPT 15µM
CC(C)(C)c1ccc(C(=O)NNc2cc(Cl)cc(Cl)c2)cc1	DT40 TDP1 CPT inconclusive, TDP1 cell noCPT inconclusive (no result: CtBP-E1A inh)
CC(C)N1CSC(=S)N(Cc2ccccc2)C1	IL-1B inflam inh -99, DT40 TDP1 CPT 4.1µM, TDP1 cell noCPT 4.1µM
CCCCNC(=O)C[C@@H]1C[C@@]2(C(=O)OC)CC(C)(C)CC=C2N(Cc2cccc3ccccc23)C1=O	DT40 TDP1 CPT inconclusive, TDP1 cell noCPT inconclusive (no result: TDP1 inh)
CCOc1ccc(NC(=O)CN2C(=O)COc3ccc(Cl)cc32)cc1	DT40 TDP1 CPT inconclusive
Cc1ccc(Nc2c(-c3ccccc3O)nc3ncccn23)cc1	DT40 TDP1 CPT inconclusive
CCOC(=O)C1(C)CCCN(C(=O)c2cc(F)cc(F)c2)C1 (stereo unspecified)	DT40 TDP1 CPT inconclusive, TDP1 cell noCPT inconclusive (no result: TDP1 inh)
Cc1ccc(C(=O)NCc2ccc(N(C)C)cc2)cc1NC(=O)c1nsc2ccccc12	DT40 TDP1 CPT inconclusive, TDP1 cell noCPT 16µM (no result: IL-1B inflam inh, CtBP-E1A inh, Six1-Eya2 inh)
Cc1ccc(Cl)c(OCC(=O)Nc2ccccc2N2CCCCC2)c1	DT40 TDP1 CPT inconclusive, TDP1 cell noCPT inconclusive (no result: TDP1 inh)
